A selection: hits, their analogues and other compounds. The true share with any hit is near 0.8%.
TRPML1 ag: qHTS for Agonists of the Human Mucolipin Transient Receptor Potential 1 (TRPML1) | Mucolipin-1 (Homo sapiens), Q9GZU1 | TRPML1-expressing cells, Ca2+ dye fluorescence, FDSS | activation, % (concentration not given with the values) | 0.12% of 410,000 active | AID 624414, 2012; in the data active means activation above about 50%; inconclusive means mostly about 30% to 49%; further: 0% is about no effect
Target sequence (Q9GZU1 whole entry, looked up): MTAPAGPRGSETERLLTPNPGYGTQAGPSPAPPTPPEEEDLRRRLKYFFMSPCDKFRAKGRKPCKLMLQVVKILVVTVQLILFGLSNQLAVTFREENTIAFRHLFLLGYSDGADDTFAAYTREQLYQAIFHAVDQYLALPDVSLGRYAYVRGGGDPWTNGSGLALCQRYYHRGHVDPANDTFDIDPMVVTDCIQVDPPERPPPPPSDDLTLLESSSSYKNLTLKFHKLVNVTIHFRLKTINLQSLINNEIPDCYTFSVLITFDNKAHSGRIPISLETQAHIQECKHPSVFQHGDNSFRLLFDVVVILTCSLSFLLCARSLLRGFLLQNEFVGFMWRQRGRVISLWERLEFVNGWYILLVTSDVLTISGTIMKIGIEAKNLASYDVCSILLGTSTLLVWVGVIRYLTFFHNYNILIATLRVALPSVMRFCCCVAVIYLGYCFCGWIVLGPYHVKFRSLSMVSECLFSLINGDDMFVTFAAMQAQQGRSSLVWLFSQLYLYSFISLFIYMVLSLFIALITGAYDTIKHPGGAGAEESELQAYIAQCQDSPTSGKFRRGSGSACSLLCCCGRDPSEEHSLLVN
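Tetracycline-induced TRPML1-DL cells are seeded and incubated overnight before loading with a no-wash Ca2+ dye and quencher. Agonist activity is taken from the 110 s fluorescence read following compound pin-transfer on an FDSS, before EC80 54-4 challenge.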
Glioma ERSR ind: qHTS for Inducers of the Endoplasmic Reticulum Stress Response (ERSR) in Human Glioma: qHTS. 0.02% of 420,000 active. U87-MG GRP78 promoter luciferase reporter, 16 h. Potency, µM, for the others: at the top dose activation, hits mostly activators; further: potency means the concentration at half of the fitted maximal effect; series mostly up to about 76 µM; % of control where 0% means no effect; nearly all actives have a fitted effect of over 35% in size
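ERSR induction read as luciferase luminescence (Bright-Glo, 10 min at room temperature) in stably transfected human U87-MG glioma cells exposed to compounds for 16 h, using GRP78 as sensor.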
TRPML1 inh: qHTS for Inhibitors of the Human Mucolipin Transient Receptor Potential 1 (TRPML1); TRPML1-inducible cells, Ca2+ dye fluorescence, FDSS; stronger effect = lower value; inhibition of EC80 agonist-evoked calcium signal; activity change, negative = inhibition, % (test concentration not listed); 0.02% of 390,000 active; AID 624415, 2012; in the data active means activity change below about -50%; inconclusive means between about -30% and that limit;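 further: stimulus is agonist 54-4 at its EC80 concentration; on the % scale 0 is the no-effect control and ±100 the full control effect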
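Calcium fluorescence in TRPML1-DL cells induced overnight with Tet: a 110 s read after compound pin addition, then a 110 s antagonist read after challenge with 54-4 at 4 uM final (EC80).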
TRHR enhancer-1: qHTS for Small Molecule Agonists and Allosteric Enhancers of Human TRH Receptor: Primary Screen for Enhancers. enhancement, % at 2 µM. TRHR cells, fluo-8 calcium fluorescence, EC20 TRH enhancement. 0.66% of 360,000 active; in the data active means enhancement above about 30%; further: 0% is about no effect
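TRHR-expressing cells loaded with fluo-8 calcium dye were read kinetically (ex 480/em 530) during compound addition, then stimulated with an EC20 of TRH (10 nM final). Enhancement of the Gq-mediated intracellular calcium response was scored.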
TRHR agonist-1: qHTS for Small Molecule Agonists and Allosteric Enhancers of Human TRH Receptor: Primary Screen for Agonists; Thyrotropin-releasing hormone receptor (Homo sapiens), P34981; TRHR cells, calcium flux fluo-8, FDSS agonist mode; activation, % at 2 µM; 0.18% of 360,000 active; AID 493084, 2011; in the data active means activation above about 30%; further: 0% is about no effect
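TRHR-expressing cells, plated overnight in medium with 10% serum, were loaded with fluo-8 calcium dye at room temperature. After a 10 s baseline, library compound was pin-added and calcium release was recorded kinetically (ex 480/em 530) as agonist response.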
TRHR enhancer-2: qHTS for Small Molecule Agonists and Allosteric Enhancers of Human TRH Receptor: Confirmation Screen for Enhancers; shares compounds with TRHR enhancer-1; AID 493076, 2011; 970 tested, under 10 active; activity change, negative = inhibition, % at 46.1 µM; TRH receptor cell assay, enhancer confirmation qHTS;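 further: compound effect scored on response to added TRH at EC20 of 10 nM; 0% is about no effect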
TRHR agonist-2: qHTS for Small Molecule Agonists and Allosteric Enhancers of Human TRH Receptor: Confirmation Screen for Agonists; TRHR-expressing cells, agonist activation read-out; AID 493078, 2011; 8% of 970 active; shares compounds with TRHR enhancer-1; Potency, µM (highest dose often 46.1 µM), inactives show at the top dose activation, hits mostly activators; further: potency means the concentration at half of the fitted maximal effect; 0% is about no effect; nearly all actives have a fitted effect of over 75% in size
Starred values were filed as active, the others as inactive; ? = inconclusive; nt = no result given. Unless noted, the call rests on the fitted dose curve; in most records, active means well fitted curve in the direction sought with a large enough effect; inconclusive means small, poorly fitted or top-dose-only effect, or another doubt; inactive means no such curve, though single readings can be large; an effect the other way counts as inactive or inconclusive.

SMILES	TRPML1 ag	Glioma ERSR ind	TRPML1 inh	TRHR enhancer-1	TRHR agonist-1	TRHR enhancer-2	TRHR agonist-2
COc1ccc(C(CNC(=O)CCNS(=O)(=O)c2ccc(Br)cc2)N2CCCC2)cc1 (configuration not stated)	1	-1%	-8	48*	0	-6	5%
COC(=O)c1cccc(NC(=O)CN2CCc3ccccc3C2)c1	1	1%	5	71*	0	-4	6%
C=CCn1cc(C(=O)N2CCN(C)CC2)c(=O)c2cc(S(=O)(=O)N(CC)CC)ccc21	0	0%	-3	53*	1	-4	-1%
CC(C)Cc1nc2cc(NS(=O)(=O)N(C)C)cc(C(=O)N3CCOCC3)c2n1C	nt	1%	nt	nt	nt	nt	nt
COc1ccc2c(c1)CCc1cnc(-n3ncc(C(=O)NCc4cc(C)no4)c3C3CC3)nc1-2	nt	4%	nt	nt	nt	nt	nt
O=S(=O)(NCC1(N2CCOCC2)CCCCC1)c1ccc(Cl)cc1C(F)(F)F	81*	-5%	-12	7	46*	4	?
CC(=O)Nc1ccccc1NC(=O)C/C(C)=N/NC(=O)c1ccc([N+](=O)[O-])c(Cl)c1	1	-4%	0	-3	0	nt	nt
COc1ccc(C2C(C#N)=C(N)Oc3cc(N)ccc32)cc1 (configuration not stated)	1	-3%	4	63*	0	7	-1%
NC(=O)c1ccc[n+]([C@H]2O[C@@H](COP(=O)([O-])OP(=O)(O)OC[C@H]3O[C@@H](n4cnc5c(N)ncnc54)[C@H](O)[C@@H]3O)[C@H](O)[C@@H]2O)c1	3	-1%	-2	9	27	-1	?
CCOC(=O)N1CCN(Cc2ccc3c(c2)CN(C(=O)c2noc4c2CCCC4)CCO3)CC1	nt	-6%	nt	nt	nt	nt	nt
C=C[C@@H]1c2cc(C)ccc2N(S(=O)(=O)c2ccc(C)cc2)[C@H](c2ccccc2)C1(C#N)C#N	21	-4%	?	2	1	nt	nt
CCCCNS(=O)(=O)c1ccc(NC(=O)C(Sc2ccccc2)c2ccccc2)cc1 (configuration not stated)	0	-4%	-9	2	27	-3	?
CCN1CCCC1CNC(=O)c1cnn(-c2nccc(-c3cc4ccccc4o3)n2)c1C (configuration not stated)	nt	-2%	nt	nt	nt	nt	nt
CC(NS(C)(=O)=O)C(c1cccs1)N1CCN(c2ccccc2)CC1 (configuration not stated)	1	-2%	13	59*	1	-3	2%
O=C(NCc1cccs1)c1cccnc1C(=O)O	0	-6%	3	7	51*	-2	-1%
CO[C@H]1[C@H](NC(=O)c2ccco2)c2ccccc2C12CCN(Cc1cc(Cl)ccc1O)CC2	nt	-2%	nt	nt	nt	nt	nt
O=C(Nc1cccc2ncccc12)c1ccco1	0	-4%	?	51*	0	-6	1%
COC1=C(C(=O)O)N2C(=O)[C@@H](NC(=O)C(N)C3C=CCC=C3)[C@H]2SC1 (some centres not stated)	nt	-2%	nt	nt	nt	nt	nt
N#CC1=C(N)OC2=C(CCC/C2=C/c2ccoc2)C1c1ccoc1 (configuration not stated)	nt	nt	nt	18	2	nt	nt
O=C(NCc1ccccn1)c1cnn(-c2nccc(-c3ccccc3F)n2)c1C1CC1	nt	1%	nt	nt	nt	nt	nt
CC(=O)c1ccc(-c2cc(F)cc3c2OC(CNC(=O)C(C)N2CCOCC2)C3)s1 (configuration not stated)	nt	-1%	nt	nt	nt	nt	nt
CCC(C(=O)NCc1cccnc1)c1ccccc1 (configuration not stated)	-1	0%	40	42*	0	-2	-1%
CCc1ccc(S(=O)(=O)/N=C2\C=C(NS(=O)(=O)c3ccccc3)C(=O)c3ccccc32)cc1	2	11%	?	49*	-1	-7	2%
CCCCOc1ccc(OCCSc2nc3ccccc3n2CC(=O)O)cc1	nt	0%	nt	56*	0	4	-1%
O=C(c1cnn(-c2nccc(-c3ccccc3F)n2)c1C1CC1)N1CCCCC1c1cccnc1 (configuration not stated)	nt	-3%	nt	nt	nt	nt	nt
SMILES	TRPML1 ag	Glioma ERSR ind	TRPML1 inh	TRHR enhancer-1	TRHR agonist-1	TRHR enhancer-2	TRHR agonist-2
Cn1cc(S(=O)(=O)c2cccc(Cl)c2)c(=O)c2cc(F)c(N3CCN(c4ccccc4)CC3)cc21	2	0%	-4	59*	-1	1	0%
COc1ccc(Cc2nc3ccc(C(=O)N(C)CCn4ccnc4)cc3o2)cc1OC	0	5%	-5	41*	-3	0	-1%
O=[S+]([O-])(c1c(F)cccc1F)N1CCN([S+](=O)([O-])c2cccc3nonc23)CC1	nt	nt	nt	-4	1	nt	nt
O=C(NCc1cccs1)Nc1cc(Cl)ccc1Cl	0	0%	10	41*	-4	-5	3%
CC(=O)Nc1cc2c(nc1C)nc(C)n2Cc1ccc(Br)cc1	0	-3%	2	46*	1	-2	-1%
COc1ccc(C(NC(C)=O)c2ccc3cccnc3c2O)cc1OC (configuration not stated)	0	-5%	nt	nt	nt	nt	nt
Cc1cnc(-n2ncc(C(=O)N[C@H]3CCCCNC3=O)c2C2CC2)nc1-c1cccs1	nt	-6%	nt	nt	nt	nt	nt
Cc1ccc(C(=O)CCNc2cccc(Br)c2)o1	-1	0%	-3	66*	-1	-10	2%
NC(=O)COC(=O)c1c2c(nc3ccccc13)CCCCC2	0	-3%	6	49*	0	0	6%
CCc1ccccc1NC(=O)CN(C)C(=O)Cn1ncc(Cl)c(Cl)c1=O	0	-14%	23	49*	0	-2	1%
CCC1CCCCN1CCCNC(=O)c1cn(CC)c2ccc(S(=O)(=O)N3CCc4ccccc4C3)cc2c1=O (configuration not stated)	0	-4%	-20	51*	0	1	5%
O=C(CN(Cc1ccccc1Cl)C(=O)c1csnn1)NCc1ccc2c(c1)OCO2	0	-3%	-15	51*	0	-11	4%
CO[C@H]1[C@H](NC(=O)c2ccncc2)c2ccccc2C12CCN(C(=O)c1ccoc1)CC2	nt	-2%	nt	nt	nt	nt	nt
Cc1oc(-c2ccccc2NC(=O)c2ccccn2)nc1CNC(=O)c1ccc(Oc2ccccc2)o1	nt	-1%	nt	nt	nt	nt	nt
CCn1c(C)c(C)c2cc(C(=O)NC3CCCCCC3)ccc21	2	-2%	3	45*	0	?	2%
